The source made the active and inactive calls. The calls were made as follows: active = hit-call score of the fitted dose curve at least 0.9, where 1 is the maximum; inactive = score below 0.9.
What follows are compounds tested on Bcl-2 (BAX) gene, BAX (gene 581) (assay: LTEA_HepaRG_BAX: Life Technologies and Expression Analysis (LTEA) Assay for Bcl-2 (BAX) gene using HepaRG (AID 2283470)). Settings: mRNA level, 48 h; actives raise or lower the signal.
Experimental: LTEA_HepaRG is a cell based, multiplexed-readout assay that uses HepaRG, a human liver cell line, with measurements taken at 48 hours after chemical dosing on a 96-well plate.LTEA_HepaRG_BAX is one of 102 assay component(s) measured in the LTEA HepaRG cell culture assay. It is a marker of Cell proliferation, survival, death.Data from the assay component LTEA_HepaRG_BAX was analyzed into 1 endpoint. This assay endpoint, LTEA_HepaRG_BAX, was analyzed with bidirectional fitting relative to DMSO as the negative control and baseline of activity. Using a type of inducible reporter, measures of mRNA induction for gain or loss-of-signal activity can be used to understand regulation of transcription factor activity. To generalize the intended target to other relatable targets, this assay endpoint is annotated to the cell cycle intended target family, where the subfamily is Cell proliferation, survival, death.
A total of 1060 chemcials from the ToxCast library were tested in eight-point concentration-response experiments. Cell culture and cytotoxicity assays were conducted at Thermo Fisher Scientific's Custom Services facility (Madison, WI). A single lot of human HepaRG cells (Thermo Fisher Scientific, Frederick, MD) was used for the cell culture experiments. 96-well format collagen type I coated plates of human HepaRG cells were prepared using established methods. Briefly, cryopreserved HepaRG cells were thawed, plated at a density of approximately 100,000 cells/well in HepaRG Thaw, Plate, and General Purpose media (HPRG770, Thermo Fisher Scientific), and incubated for 48 hours. 0.5% DMSO was selected as vehicle control to balance the requisite need of DMSO in HepaRG cultures to maintain differentiation (for example, baseline metabolism, proportions of hepatocytes vs. cholangiocytes), while enabling further hepatic receptor pathway activation (for example, PXR and CAR) in response to chemical exposure. 48 hours after plating, the culture medium was replaced with HepaRG Serum-Free Incudtion Media. Cells were exposed to each test chemical in duplicate and maintained in CO2 incubators for another 48 hours. Chemical plates were thawed to room temperature and 200x concentrations of treatment groups were prepared. 8-point conentration-reponse curves were made with the highest exposure at 100 uM, followed by half-log dilutions, all in 0.5% DMSO. Each test plate contained variouse controls, induction positive controls (1mM phenobarbital), cytotoxicity positive controls ([…] aflatoxin B1), vehicle controls (0.5% DMSO), and total lysis controls (0.5% DMSO). Cell morphology images were taken using an Essen IncuCyte FLR automated microscope, with six 96-well plates imaged in about 24 minutes. Images were captured and exported and JPEG files. Spent culture media was transfered to black-well plates for the LDH assay, and remaining media was sorted at -80 C for later use. Cells were treated with RLT buffer and frozen until shipped for gene expression analysis. Total RNA was isolated from the cell suspension in 75 uL of Buffer RLT (Qiagen, Germantown, MD 20874) by Quintiles/Expression Analysis (Durham, NC) using a custom isolation procedure. Total RNA from each plate well was transferred to a preamplification plate. Fluidigm's 96.96 Dynamic ArrayTM (Fluidigm, Amsterdam, the Netherlands) technology was used for gene expression analyses by quantitative reverse transcription polymerase chain reaction (qRT-PCR, performed by Quintiles/Expression Analysis, Durham, NC)89. Standard TaqManTM Assays (Applied Biosystems/ThermoFisher Scientific, Foster City, CA) were used to assess the expression of 93 genes selected based on their selectivity and sensitivity to important hepatic receptors known to be modulated by environmental chemicals; importance in human hepatocyte functionality; and hepatotoxicity. […]

| Compound | outcome | AC50 |
| --- | --- | --- |
| O=C(OC[C@H]1O[C@@H](OC(=O)c2cc(O)c(O)c(OC(=O)c3cc(O)c(O)c(O)c3)c2)[C@H](OC(=O)c2cc(O)c(O)c(OC(=O)c3cc(O)c(O)c(O)c3)c2)[C@@H](OC(=O)c2cc(O)c(O)c(OC(=O)c3cc(O)c(O)c(O)c3)c2)[C@@H]1OC(=O)c1cc(O)c(O)c(OC(=O)c2cc(O)c(O)c(O)c2)c1)c1cc(O)c(O)c(OC(=O)c2cc(O)c(O)c(O)c2)c1 | inactive |  |
| CC/C(=C\C(=N/O)C(N)=O)C(C)[N+](=O)[O-] (stereo not given) | inactive |  |
| COc1ccc(-n2nc(C(F)F)cc2-c2ccc(S(C)=O)cc2)cc1 (stereo not given) | inactive |  |
| CCc1cc(SCc2sc(-c3ccc(C(F)(F)F)cc3)nc2CN2CCN(c3ccc(OC)cc3)CC2)ccc1OCC(=O)O |  | 97.2 µM (active) |
| CC1(C)C(=O)N(Br)C(=O)N1Br | inactive |  |
| COCCOc1cc2cc(C(=O)NC3CCN(C(C)C)CC3)n(CC(=O)Nc3ccc(Cl)cn3)c2cn1 | inactive |  |
| Cc1c(-c2cccnc2)c2ccccc2n1CCCCC(=O)O | inactive |  |
| C=CC(=C)CCC=C(C)C | inactive |  |
| O=C(O)c1cccc(N(Cc2cccnc2)c2ccc(OC(F)F)c(OC(F)F)c2)c1 | inactive |  |
| CCOCCO | inactive |  |
| CC(C)c1cccc(C(C)C)c1N1C(=O)c2ccc(O)cc2C1=O |  | 50 µM (active) |
| Cc1ccc(C)c(O)c1 | inactive |  |
| O=C(O)CCN(C1(C(=O)NO)CCCC1)S(=O)(=O)c1ccc(Oc2ccc(F)cc2)cc1 | inactive |  |
| COC(=O)CC(=O)OC | inactive |  |
| O=C(O)c1cccc(Oc2ccccc2)c1 | inactive |  |
| C1N2CN3CN1CN(C2)C3 | inactive |  |
| CN(C)c1ccc(Cc2ccc(N(C)C)cc2)cc1 | inactive |  |
| C[C@](N)(Cc1ccc(O)c(O)c1)C(=O)O | inactive |  |
| CC(=O)c1ccc2c(c1)[C@H](NC(=O)c1ccc(F)cc1)[C@@H](O)C(C)(C)O2 | inactive |  |
| CC(C)CC(C)(O)C#CC(C)(O)CC(C)C (stereo not given) | inactive |  |

| Compound | outcome | AC50 |
| --- | --- | --- |
| Clc1nc(Cl)c(Cl)c(Cl)c1Cl | inactive |  |
| O=C(O)CC(O)C(=O)O (stereo not given) | inactive |  |
| CC[C@H]1CC[C@H](NCc2cc3c(cc2OC)[C@H]2C[C@H]2C(=O)N3C)[C@H](c2ccccc2)N1 | inactive |  |
| O=C(O)c1cc(N=Nc2ccc(S(=O)(=O)Nc3ccccn3)cc2)ccc1O | inactive |  |
| Cn1c(=O)c2c(ncn2C)n(C)c1=O | inactive |  |
| CN(C)c1ccc(N=NS(=O)(=O)O)cc1 | inactive |  |
| CCNc1ccccc1 | inactive |  |
| CC(C)CCCCCCOC(=O)c1ccc(C(=O)OCCCCCCC(C)C)c(C(=O)OCCCCCCC(C)C)c1 | inactive |  |
| O=c1n(CC2CO2)c(=O)n(CC2CO2)c(=O)n1CC1CO1 (stereo not given) |  | 83.4 µM (active) |
| CCCCCCCCO | inactive |  |
| Cn1cnc([N+](=O)[O-])c1Sc1ncnc2nc[nH]c12 |  | 8.77 µM (active) |
| CCC(C)(C)C(=O)O[C@H]1C[C@@H](C)C=C2C=C[C@H](C)[C@H](CC[C@@H]3C[C@@H](O)CC(=O)O3)[C@H]21 | inactive |  |
| CC(C)=CCC/C(C)=C/CO | inactive |  |
| Fc1ccccc1[C@@H](F)COC1CCC(Nc2ncnc3[nH]ncc23)CC1 (stereo not given in full) |  | 50 µM (active) |
| CCOCCOCCOCCO | inactive |  |
| C=CCCCCCCCCC(=O)O | inactive |  |
| CCCC(=O)OCC | inactive |  |
| CCOC(=O)c1ccc(C2CCC(NC[C@H](O)COc3ccc(O)c(NS(C)(=O)=O)c3)CC2)cc1 (stereo not given in full) | inactive |  |
| COc1cccc(-c2ccc(/C=C\CN3CCCCCC3)cc2Cl)c1 |  | 74.5 µM (active) |
| CC(C)CCCCCCCOC(=O)CCCCC(=O)OCCCCCCCC(C)C | inactive |  |
